# Bioassay records (PubChem)
# The list is not random: actives were taken first. Their share in the collection is about 1.2%.
# LmPK inh: inhibitors of Leishmania mexicana pyruvate kinase | Q27686 | purified LmPK, Kinase-Glo ATP luminescence, 1 h | Potency, µM (doses to about 57.5 µM), inactives show at the highest dose activity change, negative = inhibition, actives largely listed as inhibitors | 0.37% of 290,000 active | AID 1721; further: potency means the concentration at half of the fitted maximal effect; on the % scale 0 is the no-effect control and ±100 the full control effect
#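 0.1 nM LmPK, 0.5 mM PEP, 0.1 mM ADP; 50 mM imidazole pH 7.2, 7 mM MgCl2, 50 mM KCl; 1 h RT. Kinase-Glo luminescence readout, normalized to no-enzyme (full inhibition) and uninhibited wells.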
# TbPYK inhibitor: inhibitors of Trypanosoma brucei pyruvate kinase. Q57TT1. TbPYK enzyme, Kinase-Glo Plus ATP luminescence, 45 min. Potency, µM (top dose mostly 76.8 µM), without a hit: at the highest dose activity, negative = inhibition, usual class: inhibitors. 0.12% of 410,000 active. AID 624173; further: potency means the concentration at half of the fitted maximal effect; on the % scale 0 is the no-effect control and ±100 the full control effect; nearly all actives have a fitted effect of over 50% in size
#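 Enzyme and substrate buffer are dispensed first and compound is pin-transferred. ADP at 130 uM final then starts the reaction, which runs 45 min at room temperature. Detection reagent is added for 10 min before luminescence is imaged.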
# AMA1-RON2 inh: AMA1-RON2 (P. falciparum) interaction inhibition; AlphaScreen AMA1-biotinylated RON2 peptide binding; Potency, µM (series often up to 58.2 µM), without a hit: top-dose activity change, negative = inhibition, hits mostly inhibitors; 0.2% of 360,000 active; AID 720542;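 further: potency means the concentration at half of the fitted maximal effect; 0% = vehicle wells and -100% = peptide control; nearly all actives have a fitted effect of over 45% in size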
#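 AMA1 (3D7) with his tag at 25 nM final met compounds first, then biotinylated RON2 peptide at 25 nM; detection used donor plus acceptor beads, 10 µg/mL apiece, read by AlphaScreen after 30 min at room temperature.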
# Giardia FBPA inh: blocks Giardia fructose-bisphosphate aldolase activity; purified Giardia FBPA; Potency, µM (highest dose often 59.6 µM), for inactives: top-dose activity, negative = inhibition, actives largely listed as inhibitors; 0.71% of 290,000 active; further: potency means the concentration at half of the fitted maximal effect; on the % scale 0 is the no-effect control and ±100 the full control effect; nearly all actives have a fitted effect of over 55% in size
# Target sequence (A8B2U2 whole entry, looked up): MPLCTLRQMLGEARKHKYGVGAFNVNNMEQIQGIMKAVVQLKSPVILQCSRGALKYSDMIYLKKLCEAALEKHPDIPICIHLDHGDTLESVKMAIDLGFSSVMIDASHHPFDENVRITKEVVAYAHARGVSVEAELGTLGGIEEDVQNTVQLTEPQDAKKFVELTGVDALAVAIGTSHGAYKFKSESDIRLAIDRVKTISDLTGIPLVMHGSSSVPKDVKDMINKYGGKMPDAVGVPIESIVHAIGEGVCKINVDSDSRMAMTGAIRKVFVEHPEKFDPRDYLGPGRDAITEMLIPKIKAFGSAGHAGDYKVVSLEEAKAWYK
#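 40 nM FBPA preincubated 10 min at RT with compound (up to 57.5 uM final), then substrate plus GAPDH/TPI/NAD/arsenate coupling and diaphorase/resazurin added. Fluorescence read after 20 min at RT, 525/598 nm.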
# NS1 inh: blocks influenza NS1 protein function; Potency, µM (top dose mostly 46.1 µM), for inactives: at the top dose activity, positive = more growth; 0.4% of 270,000 active; AID 2326; calls by dose curve; further: potency means the concentration at half of the fitted maximal effect; actives are rising curves; nearly all actives have a fitted effect of over 50% in size
#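 A cell-based growth assay was used: compounds that relieve NS1-induced slow growth of budding yeast raise OD600. Assay medium was yeast nitrogen base with ammonium sulphate and -URA supplement, pH 6.0, with 2% galactose.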
# Flu NS1 inh: validation of influenza NS1 protein function inhibitors; shares compounds with NS1 inh; influenza NS1 function cell assay, 15-point titration; activity change, negative = inhibition, % at 32.9 µM; 1,400 tested, under 10 active; calls by dose curve; further: 0% is about no effect
# * hit, by the source's call; ? = inconclusive; nt = no result shown; [ ] = another dose, or the depositor's remark. Unless noted, the call rests on the fitted dose curve; in most records, active means well fitted curve in the direction sought with a large enough effect; inconclusive means small, poorly fitted or top-dose-only effect, or another doubt; inactive means no such curve, though single readings can be large; an effect the other way counts as inactive or inconclusive.
SMILES,LmPK inh,TbPYK inhibitor,AMA1-RON2 inh,Giardia FBPA inh,NS1 inh,Flu NS1 inh
COC(=O)c1sc(NC(=O)c2ccco2)nc1C,-26%,-6%,-20%,9%,-43%,nt
CC[C@H](C)[C@H](NC(=O)[C@@H]1CCCN1C(=O)[C@H](Cc1cnc[nH]1)NC(=O)[C@H](CCCCNC(=O)[C@H](CCCN=C(N)N)NC(=O)OCc1ccccc1)NC(=O)[C@H](Cc1ccc(O)cc1)NC(=O)c1cccnc1)C(=O)O,nt,nt,nt,5%,nt,nt
Cc1ccc(-n2c(Cc3cccn3C)nnc2SCC(=O)N2CCc3ccccc32)cc1,5%,-1%,-13%,0%,7.9µM*,-19
Cc1ccc(NC(=O)COC(=O)c2ccc(OC(F)F)cc2)cc1S(=O)(=O)N1CCCCC1,nt,-11%,0%,nt,nt,nt
COc1ccccc1NC(=O)CSc1nc(O)cc(=O)n1-c1ccccc1OC,-6%,0%,25%,1%,10µM*,39
COc1ccccc1C1N(c2ccc(Cl)cc2)C(=O)C2CCCN21 (stereo unspecified),1%,3%,-8%,2%,11µM*,-21
Cc1c(C(=O)O)oc2ccc(S(=O)(=O)NCCC3=CCCCC3)cc12,3%,1%,-10%,?,10µM*,17
CN(C(=O)Cn1cc(S(=O)(=O)Cc2ccccc2Cl)c2ccccc21)c1ccccc1,nt,-14%[15.4 µM],nt,nt,nt,nt
Cc1cc(C)c2nc(NC(=O)c3cccc(S(=O)(=O)N4CCc5ccccc54)c3)sc2c1,1%,-4%,6%,1%,18µM*,18
O=C(N=C1SCC(=O)N1c1ccccc1Cl)c1ccco1,-2%,-2%,-8%,-19%,11µM*,26
Nc1ccc(S(N)(=O)=O)cc1N,9%,-9%,11%,?,4.5µM*,19
CCOc1cc(/C=C2\SC(=O)N=C2N)ccc1O,-5%,-11%,3%,4%,9%,nt
CSCC[C@H](N)C(=O)N[C@@H](CCC(=O)O)C(=O)N[C@H](C(=O)NCC(=O)N[C@@H](Cc1c[nH]c2ccccc12)C(=O)N[C@@H](Cc1ccc(O)cc1)C(=O)N[C@@H](CCCNC(=N)N)C(=O)N[C@@H](CO)C(=O)N1CCC[C@H]1C(=O)N[C@@H](Cc1ccccc1)C(=O)N[C@@H](CO)C(=O)N[C@@H](CCCNC(=N)N)C(=O)N[C@H](C(=O)N[C@H](C(=O)N[C@@H](Cc1cnc[nH]1)C(=O)N[C@@H](CC(C)C)C(=O)N[C@@H](Cc1ccc(O)cc1)C(=O)N[C@@H](CCCNC(=N)N)C(=O)N[C@@H](CC(N)=O)C(=O)NCC(=O)N[C@@H](CCCCN)C(=O)O)C(C)C)C(C)C)C(C)C,nt,nt,nt,8%,nt,nt
ClC[C@H]1CO1 (tested in a mixture with another compound),nt,-9%,nt,nt,nt,nt
COC(=O)c1ccc(-c2ccc(C3C4C=CCC(C)C4C(=O)N3Cc3ccccc3)c(F)c2)cc1 (stereo unspecified),nt,nt,nt,0%,nt,nt
CCCCN(C)CCCNC(=O)c1cc(=O)[nH]c2ccc(S(=O)(=O)N3CCCCC3)cc12,nt,-5%,nt,nt,nt,nt
O=C(/C(=N/N=C/c1ccc(O)c(O)c1O)c1ccccc1)c1ccccc1,4%,-10%,15%,?,3.2µM*,?
CCC(C(=O)Nc1ccc(C(=O)O)cc1NC(=O)C(CC)c1ccccc1)c1ccccc1 (stereo unspecified),2%,0%,15%,-11%,11µM*,6
Cc1nnc(SCC(=O)N2CCN(S(=O)(=O)c3ccccc3)CC2)[nH]c1=O,7%,-11%,5%,-14%,-11%,nt
N#CCCn1c(=O)c(-c2cc(F)cc(F)c2)nc2cnc(N3CCOCC3)nc21,nt,nt,nt,9%,nt,nt
Cc1nc2ncnn2c(C)c1CCC(=O)NCc1ccccc1,0%,nt,19%,-3%,11%,nt
Cc1ccc(C(=O)N/C(=C\c2ccc(-c3ccc(Br)cc3)o2)C(=O)NC2CCS(=O)(=O)C2)cc1 (stereo unspecified),12%,-7%,-5%,-4%,?,3
CC1(C)Cc2c(c(-c3ccccc3)nc3sc4c(=O)[nH]c(=S)[nH]c4c23)CO1,-1%,-2%,-12%,4%,-1%,nt
CCS(=O)(=O)N1CCc2cc(C(=O)NCc3ccccc3)ccc21,nt,5%,nt,nt,nt,nt
COc1cccc(NC(=S)/C(=C(\[O-])c2ccc(OC(F)F)cc2)[n+]2ccccc2)c1,6%,-11%,30%,?,nt,nt
COc1ccc(NS(=O)(=O)c2cc(NC(=O)/C=C/c3cc(OC)ccc3OC)ccc2N2CCCCC2)cc1,1%,-7%,5%,-1%,10µM*,17
CCCn1c(-c2ccc(F)cc2)nc2c(NC(C)CN(C)C)nc(C)nc21 (stereo unspecified),nt,nt,nt,3%,nt,nt
O=C(CCS(=O)(=O)c1cccc2nonc12)Nc1ccc(F)cc1F,nt,-7%,nt,nt,nt,nt
Cc1ccc(C(=O)N/C(=C\c2ccc(Cl)cc2)C(=O)NC2CCCCC2)cc1,nt,5%,nt,nt,nt,nt
CCN(CC)S(=O)(=O)c1ccc2c(c1)N(CC(=O)NCCCN1CCN(c3cc(Cl)ccc3C)CC1)C(=O)CO2,nt,4%,nt,nt,nt,nt
